Some test systems named below: CDK8; CDK9; CDKL1; CDKL2; CDKL3; CDKL5; CHEK1; CHEK2; CIT; CLK1; CLK2; CLK3; CLK4; CSF1R-autoinhibited; CSF1R; CSK; CSNK1A1L; CSNK1A1; CSNK1D; CSNK1E.
Holding throughout (settings): concentration: 1 μM,replicates: in singlicate; n = 1
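Further: KINOMEscan kinase panel screen.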

Consider `CN(c1ccc2c(c1)nc(NCc1ccc(F)cc1)n2C)c1ccnc(Nc2ccc(CS(C)(=O)=O)cc2)n1.Cl` [GW813244], for which the “%Inh” value in the assay with CDK8 amounted to 2%; with CDK9, 57%; in the assay on CDKL1, 30%; in the assay on CDKL2 it was 40%; in the assay with CDKL3 it was 20%; with CDKL5, 0%. The “%Inh” value amounted to 0% in the assay with CHEK1; 0% in the assay with CHEK2; 86% with CIT; 13% in the assay on CLK1; 46% in the assay on CLK2; 0% in the assay with CLK3. In addition, the “%Inh” value with CLK4 is listed as 17%; with CSF1R-autoinhibited, 62%; in the assay with CSF1R it was 100%; with CSK it was 0%; in the assay with CSNK1A1L it was 5%; in the assay with CSNK1A1, 28%. Further, the results for the “%Inh” value in the assay with CSNK1D and with CSNK1E were 10% and 0%, respectively.
As to `O=C(NCC1CC1)c1ccc(-c2cc(C(=O)NC3CC3)ccc2F)cc1` [GW810445], the “%Inh” value with CDK8 was found to be 62%; in the assay with CDK9, 0%; with CDKL1, 0%; with CDKL2 it was 0%; with CDKL3, 28%; in the assay on CDKL5 it was 0%. The “%Inh” value worked out at 0% in the assay on CHEK1; 0% with CHEK2; 25% in the assay on CIT; 0% with CLK1; 15% with CLK2; 0% with CLK3. Besides, the “%Inh” value stood at 0% with CLK4; 8% with CSF1R-autoinhibited; 0% in the assay with CSF1R; 0% in the assay on CSK; 0% with CSNK1A1L; 0% in the assay on CSNK1A1. Moreover, the “%Inh” value in the assay on CSNK1D and in the assay with CSNK1E was 0% throughout.
Turning to `C[C@@H](Oc1cc(-n2cnc3cc(-c4cnn(C)c4)ccc32)sc1C(N)=O)c1ccccc1Cl` [GSK580432], the “%Inh” value in the assay with CDK8 amounted to 17%; with CDK9 it was 5%; in the assay with CDKL1, 20%; in the assay with CDKL2, 22%; in the assay on CDKL3, 0%; with CDKL5 it was 0%. For the same compound, the “%Inh” value in the assay with CHEK1 is listed as 32%; in the assay on CHEK2 it was 0%; with CIT it was 32%; with CLK1, 59%; in the assay with CLK2, 23%; with CLK3, 23%. Also, the “%Inh” value came out at 34% in the assay with CLK4; 0% in the assay on CSF1R-autoinhibited; 80% in the assay on CSF1R; 3% in the assay on CSK; 1% with CSNK1A1L; 7% in the assay with CSNK1A1. Further, the “%Inh” value in the assay on CSNK1D and with CSNK1E was 0% throughout.
Regarding `Cn1cc(-c2cccc3c(N)c(C(N)=O)nnc23)cn1`, the “%Inh” value with CDK8 stood at 33%; in the assay with CDK9, 0%; in the assay on CDKL1, 32%; in the assay with CDKL2, 12%; in the assay on CDKL3 it was 7%; in the assay with CDKL5, 0%. Also, the “%Inh” value in the assay with CHEK1 stood at 0%; in the assay on CHEK2, 0%; in the assay with CIT, 10%; in the assay on CLK1, 74%; in the assay on CLK2, 78%; in the assay with CLK3, 20%. Further, the “%Inh” value is recorded as 75% in the assay on CLK4; 0% in the assay with CSF1R-autoinhibited; 0% in the assay on CSF1R; 19% with CSK; 21% with CSNK1A1L; 72% in the assay with CSNK1A1. Moreover, the “%Inh” value in the assay with CSNK1D was found to be 32%; with CSNK1E, 25%.
Consider `NC(=O)Nc1sc(-c2ccc(F)cc2)cc1C(N)=O` [GW789449], for which the “%Inh” value came out at 46% in the assay with CDK8; 0% in the assay with CDK9; 27% in the assay with CDKL1; 17% with CDKL2; 10% with CDKL3; 0% in the assay on CDKL5. Moreover, the “%Inh” value in the assay with CHEK1 stood at 0%; in the assay on CHEK2, 69%; in the assay with CIT it was 27%; in the assay on CLK1 it was 9%; with CLK2, 0%; with CLK3, 15%. In addition, the “%Inh” value amounted to 0% in the assay with CLK4; 39% in the assay with CSF1R-autoinhibited; 77% with CSF1R; 6% in the assay on CSK; 5% with CSNK1A1L; 35% with CSNK1A1. Also, the “%Inh” value with CSNK1D is 55%; in the assay on CSNK1E it was 40%.
For the compound `COc1cc2c(Nc3ccc(NC(=O)c4ccccc4)cc3)ncnc2cc1OCCCN1CCOCC1` [GSK301329], the “%Inh” value with CDK8 amounted to 0%; in the assay on CDK9 it was 0%; with CDKL1, 23%; with CDKL2, 30%; with CDKL3, 0%; with CDKL5, 0%. Besides, the “%Inh” value in the assay on CHEK1 came to 0%; with CHEK2 it was 58%; with CIT, 9%; in the assay with CLK1, 10%; in the assay with CLK2 it was 0%; with CLK3 it was 100%. The “%Inh” value in the assay with CLK4 is 6%; with CSF1R-autoinhibited it was 0%; in the assay on CSF1R it was 18%; in the assay with CSK, 4%; in the assay with CSNK1A1L it was 9%; with CSNK1A1, 7%. In addition, the “%Inh” value in the assay with CSNK1D is recorded as 3%; with CSNK1E, 59%.
As for `Cn1ccc2ncnc(Oc3ccc(NC(=O)Nc4cccc(C(F)(F)F)c4)c(F)c3)c21`, the “%Inh” value in the assay with CDK8 worked out at 100%; with CDK9, 24%; with CDKL1, 62%; with CDKL2, 45%; in the assay on CDKL3, 7%; with CDKL5, 0%. Also, the “%Inh” value in the assay on CHEK1 amounted to 0%; with CHEK2, 1%; in the assay with CIT, 78%; in the assay on CLK1, 13%; with CLK2, 9%; in the assay with CLK3 it was 4%. Moreover, the “%Inh” value with CLK4 came to 0%; in the assay with CSF1R-autoinhibited it was 0%; in the assay with CSF1R it was 99.9%; with CSK, 0%; with CSNK1A1L it was 0%; in the assay on CSNK1A1, 39%. The “%Inh” value with CSNK1D is given as 22%; in the assay on CSNK1E it was 13%.
For `COc1cccc(C2=C(Nc3cccc(Cl)c3)C(=O)NC2=O)c1` [SB-341556], the “%Inh” value in the assay on CDK8 came to 0%; in the assay on CDK9 it was 0%; in the assay on CDKL1, 18%; with CDKL2, 12%; with CDKL3, 0%; in the assay on CDKL5, 0%. Besides, the “%Inh” value in the assay with CHEK1 is 14%; with CHEK2, 0%; with CIT, 0%; with CLK1, 69%; in the assay with CLK2 it was 69%; in the assay with CLK3, 0%. For the same compound, the “%Inh” value with CLK4 was determined as 55%; in the assay on CSF1R-autoinhibited, 0%; in the assay on CSF1R, 18%; in the assay with CSK it was 0%; with CSNK1A1L, 0%; in the assay with CSNK1A1, 36%. Besides, the “%Inh” value with CSNK1D is reported as 10%; in the assay with CSNK1E, 20%.

The record behind these values is paper PMC5540273 (PLoS ONE, 2017).
